In the first assay the target is Fibroblast growth factor 10 (Homo sapiens) (UniProt O15520). Nature of the assay: compounds binding fibroblast growth factor 10 – biochemical, small-molecule microarray, 635 nm fluorescence, primary screen (AID 1102). Particulars: FGF10 binding, fluorescence 635 nm, higher = more signal.
Chain of Fibroblast growth factor 10 (Homo sapiens) (O15520 whole entry, looked up): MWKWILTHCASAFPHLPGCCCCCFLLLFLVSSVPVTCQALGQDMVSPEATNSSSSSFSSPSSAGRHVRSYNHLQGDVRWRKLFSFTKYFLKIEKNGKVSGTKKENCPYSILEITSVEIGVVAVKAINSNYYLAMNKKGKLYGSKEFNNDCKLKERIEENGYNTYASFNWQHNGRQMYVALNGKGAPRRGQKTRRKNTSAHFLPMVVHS
For the compound `CN(C)CCCNC(=O)[C@@]1(C)c2ccccc2C(=O)N(Cc2ccccc2)[C@H]1c1ccc(CO)cc1`, the composite z-score was -0.476. Still for that read-out and setting: in the case of `C=CCNC(=O)[C@@H]1[C@H]2C(=O)O[C@H](c3ccccc3)[C@H](c3ccccc3)N2[C@H](c2ccc(O)cc2)[C@@]12C(=O)N(C(=O)OCCOC)c1ccc(C#CC3(O)CCCCCC3)cc12` it was -1.72. Same read-out and setting: in the case of `CN(C)C(=O)[C@@]1(Cc2ccccc2CN=[N+]=[N-])N=C(c2ccc(OCCCO)cc2)O[C@H]1c1ccccc1CN=[N+]=[N-]` it was 0.871.

In turn, `O=C1O[C@@H](c2ccccc2)[C@@H](c2ccccc2)N2[C@@H](c3ccc(O)cc3)[C@]3(C(=O)Nc4ccc(C#CC5=CCCCC5)cc43)[C@@H](C(=O)NC[C@H](O)c3ccccc3)[C@H]12` yielded a composite z-score of 1.41. Same read-out and setting: in the case of `CC(C)(C)OC(=O)CC[C@]1(C(=O)NCc2ccccc2)N=C(c2ccc(OCCCO)cc2)O[C@H]1c1ccccc1CN=[N+]=[N-]` it was 1.22. In turn, `CC(C)C[C@@H]1NC(=O)[C@@H]2C[C@H](C(=O)NCCCCN(C)C)[C@H](c3cccc(OCCO)c3)N2C1=O` came in with a composite z-score of -0.272.

In another assay the test system is glycogen synthase kinase-3 (GSK3A per assay name; protocol says GSK3B). Nature of the assay: compounds binding glycogen synthase kinase-3 – biochemical, small-molecule microarray, 635 nm fluorescence, GSK3A, primary screen (AID 1103). Note: the record names both GSK3A and GSK3B. Particulars: fluorescence 635 nm, higher = more signal.
For `COCCOC(=O)N1C(=O)[C@@]2(c3cc(C#CC4=CCCCC4)ccc31)[C@H](C(N)=O)[C@H]1C(=O)O[C@H](c3ccccc3)[C@H](c3ccccc3)N1[C@@H]2c1ccccc1OCCO`, the composite z-score is 1.32. On the same count and under the same terms, in the case of `O=C1NC(=O)C2C1C=CC(C(O)c1ccco1)N2Nc1ccccn1` (configuration not stated) it was 0.03. Still for that read-out and setting: in the case of `CCCCN1CC=CC23O[C@@H]4/C=C\CCC(C)OC(=O)C4[C@H]2C(=O)N(C(CO)C(C)C)[C@@H]3C1=O` (some centres not stated) it was 0.347. The same measure, in the same setting: in the case of `CC=CC(O)C1C=CC2C(=O)N(c3ccccc3)C(=O)C2N1Nc1ccccc1F` (configuration not stated) it was -0.352. `COc1ccccc1CN1C(=O)c2ccccc2[C@](Cc2ccccc2I)(C(=O)NCC(F)(F)F)[C@@H]1c1ccc(CO)cc1` yielded a composite z-score of 1.29.

Consider `O=C1NC(=O)C2C1C=CC(C(O)c1c(F)cccc1Cl)N2Nc1ccc(Cl)cc1Cl` (configuration not stated), for which the composite z-score is 0.249. The same measure, in the same setting: in the case of `COC(=O)[C@@]1(Cc2ccccc2)[C@H]2c3cc(C(=O)N(C)C)n(CCc4ccc(O)c(OC)c4)c3C[C@H]2CN1C(=O)c1ccccc1` it was 0.652.

With `CCCNC(=O)[C@@H]1c2ccccc2C(=O)N(C(C)C)[C@H]1c1ccc(CO)cc1`, the composite z-score was -0.307. As to `[N-]=[N+]=Nc1ccccc1[C@H]1OC(c2ccc(OCCCO)cc2)=N[C@@]1(Cc1ccccc1)C(=O)N1CCCCC1`, the composite z-score was 0.99. On the same count and under the same terms, in the case of `C=CCC(OC(C)=O)[C@@H]1[C@@H](N(Cc2cccc3ccccc23)C(=O)Cc2ccc(F)cc2)c2cc(OCCCO)ccc2N1C(=O)c1ccc2ccccc2n1` (some centres not stated) it was -0.329; in that of `C[N+](C)(C)CCCC[C@@H]1NC(=O)[C@H]2C[C@@H](C(=O)NCCCCCCN)[C@@H](c3ccc(O)cc3)N2C1=O`, 1.3. The compound `C=C(CCCC)/C(=C/C[C@@H](OC(=O)c1ccncc1)c1ccccc1OCCO)c1cnc2ccccc2c1` registered a composite z-score of 1.15.

With `O=C1c2ccccc2[C@](Cc2ccccc2I)(C(=O)NCC(F)(F)F)[C@H](c2ccc(CO)cc2)N1C1CCCCC1`, the composite z-score is 0.884.

Turning to `CC(C)N1C(=O)C[C@@](C(=O)NCCCN(C)C)(c2ccc([N+](=O)[O-])cc2)[C@H]1c1ccc(CO)cc1`, the composite z-score was -0.777.

On to `C=C[C@@H](COC(C)=O)N(C(=O)OC(C)(C)C)S(=O)(=O)c1ccc(Br)cc1`, for which the composite z-score is 1.23. Still for that read-out and setting: in the case of `CC1CC/C=C\[C@H]2OC34C=CCN(c5ccc(Cl)cc5)C(=O)[C@H]3N(CCCCCO)C(=O)[C@]4(C)C2C(=O)O1` (some centres not stated) it was -0.798; in that of `O=C1O[C@H](c2ccccc2)[C@H](c2ccccc2)N2[C@H]1[C@@H](C(=O)Nc1nc3ccccc3s1)[C@]1(C(=O)Nc3ccc(C#CCCO)cc31)[C@H]2c1ccc(O)cc1`, 0.88; in that of `COCCOC(=O)N1C(=O)[C@@]2(c3cc(C#CC4(O)CCCCCC4)ccc31)[C@H](c1ccc(O)cc1)N1[C@H](c3ccccc3)[C@H](c3ccccc3)OC(=O)[C@H]1[C@@H]2C(=O)NC[C@H](O)c1ccccc1`, 1.29. Same read-out and setting: in the case of `O=C1O[C@@H](c2ccccc2)[C@@H](c2ccccc2)N2[C@@H](c3ccccc3OCCO)[C@]3(C(=O)Nc4ccc(C#CCCO)cc43)[C@@H](C(=O)N3CCCCCCC3)[C@H]12` it was 1.45; in that of `COc1ccc([Si](C)(C)[C@@H]2[C@@H](CCO)O[C@]3(C(=O)N(Cc4ccc(N5CCCCC5=O)cc4)c4ccccc43)[C@H]2C)cc1`, 0.83; in that of `O=C(NCC(F)(F)F)[C@@H]1c2ccccc2C(=O)N(Cc2cc(F)cc(C(F)(F)F)c2)[C@H]1c1ccc(CO)cc1`, -0.587. The same measure, in the same setting: in the case of `Cc1ccccc1C(O)C1C=CC2C(=O)N(C)C(=O)C2N1N(c1ccccc1)c1ccccc1` (configuration not stated) it was -0.401; in that of `O=C(CS)NCCCCCCNC(=O)[C@H]1C[C@H]2C(=O)N[C@@H](Cc3ccccc3)C(=O)N2[C@H]1c1ccc(O)cc1`, 0.992.

In turn, `C=CCN1Cc2ccccc2[C@H]2OC(c3ccc(OCCCO)cc3)=N[C@@]2(CC=C)C1=O` came in with a composite z-score of 1.28. The same measure, in the same setting: in the case of `CO[C@]12C=C(Br)[C@@H](C[C@@H]1c1cccc(C)c1)[C@@]1(CO1)C2=O` it was -0.207; in that of `C=CC[C@]1(C(=O)O)COC(c2ccc(OCCCO)cc2)=N1`, 0.156.

Take `CCOC(=O)[C@H]1[C@@H]2C(=O)N3CCC[C@H]3[C@H](O[Si](C(C)C)(C(C)C)C(C)C)[C@H]2C=C2CCN(S(=O)(=O)c3ccc(C)cc3)C[C@H]21`: the composite z-score came out at 0.938. Same read-out and setting: in the case of `CN(C)CCCCNC(=O)[C@@H]1C[C@@H]2C(=O)N[C@@H](Cc3ccccc3)C(=O)N2[C@@H]1c1cccc(OCCO)c1` it was 0.727; in that of `C=C(C)C1CCC(C(O)C2C=CC3C(=O)N(C)C(=O)C3N2N2CCCCC2)CC1` (configuration not stated), 1.3; in that of `CN1C(=O)C2C=CC(C(O)c3ccccn3)N(N(c3ccccc3)c3ccccc3)C2C1=O` (configuration not stated), 0.19. Consider `CN(C)CCCNC(=O)[C@@]1(C)c2ccccc2C(=O)N(Cc2ccccc2)[C@H]1c1ccc(CO)cc1`, for which the composite z-score was -0.35. For the compound `C=CCNC(=O)[C@@H]1[C@H]2C(=O)O[C@H](c3ccccc3)[C@H](c3ccccc3)N2[C@H](c2ccc(O)cc2)[C@@]12C(=O)N(C(=O)OCCOC)c1ccc(C#CC3(O)CCCCCC3)cc12`, the composite z-score is -1.44. For the compound `CN(C)C(=O)[C@@]1(Cc2ccccc2CN=[N+]=[N-])N=C(c2ccc(OCCCO)cc2)O[C@H]1c1ccccc1CN=[N+]=[N-]`, the composite z-score was -0.581. The same measure, in the same setting: in the case of `O=C1O[C@@H](c2ccccc2)[C@@H](c2ccccc2)N2[C@@H](c3ccc(O)cc3)[C@]3(C(=O)Nc4ccc(C#CC5=CCCCC5)cc43)[C@@H](C(=O)NC[C@H](O)c3ccccc3)[C@H]12` it was 1.28.

In turn, `CC(C)(C)OC(=O)CC[C@]1(C(=O)NCc2ccccc2)N=C(c2ccc(OCCCO)cc2)O[C@H]1c1ccccc1CN=[N+]=[N-]` registered a composite z-score of 1.36. Same read-out and setting: in the case of `CC(C)C[C@@H]1NC(=O)[C@@H]2C[C@H](C(=O)NCCCCN(C)C)[C@H](c3cccc(OCCO)c3)N2C1=O` it was -1.24.

The values are drawn from PubChem BioAssay.
